# Bioassay records deposited in PubChem BioAssay by Center for Chemical Genomics, University of Michigan.
# Dicer processing – human Dicer pre-microRNA cleavage inhibition. Q9UPY3. cat-ELCCA pre-miR-21 Dicer processing, chemiluminescence; stronger effect = higher value. z-score at 25 µM. 47,000 tested, 6% active. AID 1347074; in the data active = z-score above about 3, passing the limit was not always enough;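 note: plate controls were vehicle for no effect and no enzyme for full effect; higher signal means more uncleaved substrate so more Dicer inhibition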
# The depositor's hits bear a star. This excerpt belongs to a sample that is enriched for hits.
SMILES,Dicer processing
O=C(NCc1cccs1)c1cnn2c(C(F)(F)F)cc(-c3ccc4c(c3)OCO4)nc12,-0.28
Cc1sc(N)c(C(=O)c2ccc(Cl)cc2)c1C,-3.4
Cc1sc2ncnc(Oc3ccc4ccccc4c3)c2c1C,-1.1
COCCOC(=O)C1=C(C)NC2=C(C(=O)CC(c3ccccc3Cl)C2)C1c1ccc(C)o1 (centres undefined),-0.93
COC(=O)c1c(OC)ccc(N=C/C(C(C)=O)=C(\C)O)c1OC,-0.8
C#CCOc1ccc(Cl)cc1C1C2=C(CC(C)(C)CC2=O)N(CC(=O)O)C2=C1C(=O)CC(C)(C)C2,-0.45
CCOc1ccc(N2C(=O)C3C(c4ccc(C)cc4)OC4(C(=O)c5ccccc5C4=O)C3C2=O)cc1 (centres undefined),3.4*
COC(=O)c1scc2c(OC)cc(C(F)(F)F)nc12,0.71
O=S(=O)(NCCCCNS(=O)(=O)c1cccc2cccnc12)c1cccc2cccnc12,5.5*
N#C/C(=C\c1cc(Br)cs1)C(=O)Nc1ccc(F)cc1,-1.7
Cc1ccc2c(C(=O)O)cc(-c3cccc([N+](=O)[O-])c3)nc2c1,1.3
COc1c(Br)cc([N+](=O)[O-])c(OC)c1C(=O)NC(=O)Nc1cc(C(F)(F)F)cc(C(F)(F)F)c1,4.2*
Cn1c2c(c3ccccc31)/C(=N/OC(=O)c1cccc(C(F)(F)F)c1)CCC2,-0.44
N#Cc1c(SCC(=O)c2ccc([N+](=O)[O-])cc2)nsc1SCC(=O)c1ccc([N+](=O)[O-])cc1,0.7
Nc1nc2ncc(CNc3ccc(C(=O)N[C@@H](CCC(=O)O)CC(=O)O)cc3)nc2c(=O)[nH]1,0.42
O=C(Nc1ccc(OCc2ccccc2)cc1)Nc1ccc(N2CCCCC2)cc1,2.3
O=C(O)c1c[nH]c2c(Cl)cccc2c1=O,1.4
Cc1cccc2nc(-c3cccs3)oc(=O)c12,-1.3
COC(=O)c1cc(/C=C(\C#N)S(C)(=O)=O)cn1-c1ccc(Cl)cc1,1.2
CC(=O)CSc1n[nH]c(CN2c3ccccc3Sc3ccccc32)n1,3.5*
Cc1ccc2oc(-c3ccc(F)cc3)c(O)c(=O)c2c1,0.72
COc1ccc(C#N)cc1Br,-0.35
CC1=C(C(=O)OCCc2ccccc2)C(c2ccccn2)C2=C(CCCC2=O)N1 (centres undefined),1.4
COc1ccc(-c2cnc(NCc3cccc(Br)c3)n2C)cc1,0.84
CCN(CC)CC#Cc1cccc(C)c1,5*
SMILES,Dicer processing
COc1ccc(C(C)C)cc1S(=O)(=O)n1ccnc1,-0.22
C=C1c2cc(C)c(C)cc2NC(=O)N1c1ccccc1,2.9
CCOc1ccc2nc(NC3=NCN(CCCN4CCOCC4)CN3)nc(C)c2c1,3.8*
C=CCOC(=O)c1sc(N2C(=O)c3oc4ccc(C)cc4c(=O)c3C2c2ccc(F)cc2)nc1C (centres undefined),-0.01
O=C(NNc1ccccc1)c1cc(-c2ccc(Cl)cc2)oc1C(F)(F)F,0.99
O=C(O)/C=C/C(=O)NCc1ccc(F)cc1,-0.86
O=c1c(F)cn(Cc2ccc(F)cc2)c(=O)n1Cc1ccc(F)cc1,-0.72
CSc1scc(-c2cccs2)c1C#N,-1.1
COc1ccc(COC(=O)C2=C(C)NC3=C(C(=O)CC(C)(C)C3)C2c2ccc(SC)cc2)cc1 (centres undefined),1.9
CCOC(=O)N1CCN(CC(O)COc2cc(C)cc(C)c2)CC1 (centres undefined),2.6
COCCCn1c2c(c(=O)[nH]c1=O)C(c1ccc(F)cc1)C1=C(N2)c2ccccc2C1=O (centres undefined),-1.2
CCOC(=O)C1=C(C)NC2=C(C(=O)CC(c3ccccc3)C2)C1c1cccc(Br)c1 (centres undefined),5.4*
CC(C)Nc1c(-c2ccccc2)oc2ccc(C(=O)O)cc2c1=O,-1.3
FC(F)(F)c1[nH]ncc1-c1nnnn1-c1ccc(Cl)cc1,4.8*
c1ccc(CNc2nc3ccccc3n2CCN2CCCCC2)nc1,3.5*
Cc1nnc(N2C(=O)C(O)=C(C(=O)c3cccs3)C2c2ccc(F)cc2)s1 (centres undefined),3.8*
Cc1ccc([N+](=O)[O-])c(NC(=O)NC(=O)c2c(Cl)cccc2Cl)c1C,-0.77
CCOc1ccc(/C=N/NC(=S)Nc2ccc(S(=O)(=O)N3CCCCC3)cc2)cc1,7.3*
NC(=O)NC(=S)NC(=O)c1ccccc1Cl,-2.3
COCCOC(=O)Cn1nnc2sc3c(c2c1=O)CCC(C)C3 (centres undefined),0.73
CC(C)(C)C(=O)NCC1COc2ccccc2O1 (centres undefined),19
CCn1c(NCc2ccncc2)nc2ccccc21,2
COC(=O)C1=C(C(=O)OC)SC(=C2C(=S)C(C)(C)Nc3ccc(OC)cc32)S1,-0.25
CS(=O)(=O)n1nccc1-c1ccc(Oc2cccc(Cl)c2C#N)cc1,0.04
CCOC(=O)c1c(C)n(-c2ccccc2)c2ccc(OC(C)=O)cc12,1.4
SMILES,Dicer processing
COC(=O)C1=C(C)NC2=C(C(=O)CCC2)C1c1sc2ccccc2c1C (centres undefined),-3.4
CC(CC(=O)O)CC(=O)Nc1nncs1 (centres undefined),-2.2
Cc1ccc(C2OC3(C(=O)c4ccccc4C3=O)C3C(=O)N(Cc4ccccc4)C(=O)C23)cc1 (centres undefined),-1.4
CC(=O)Nc1nc2ccc(NC(=O)c3c([N+](=O)[O-])cnn3C)cc2s1,1.1
Cc1ccc(-c2n[nH]c(=O)c3ccccc23)cc1S(=O)(=O)NC(C)(C)C,0.82
CCOC(=O)C1=C(C)Nc2nc3ccccc3n2C1/C=C/c1ccccc1 (centres undefined),3.8*
CN(C)Cc1ccc(O)c(CN(C)C)n1,-1.7
COc1ccc(NC(=O)Nc2cccc(Cl)c2Cl)c(OC)n1,-0.73
O=C(Cn1c(NCCO)nc2ccccc21)c1ccco1,-0.78
Clc1ccc2nc(NC3=NCN(Cc4ccccc4)CN3)oc2c1,1.2
O=C(Nc1ccccc1F)NC1CCCc2ccccc21 (centres undefined),4.6*
O=C1/C(=C\c2ccc(SC3CCCCC3)c([N+](=O)[O-])c2)SC(=S)N1Cc1ccccc1,7.1
O=C(COc1ccc2ccccc2c1)OCC(=O)c1ccc(Cl)cc1,-0.44
CC(C)=NOC(=O)Nc1ccc(C(F)(F)F)cc1,0.35
Cc1ccc(O)c(C2=NN3C(C2)c2ccccc2OC3c2ccncc2)c1 (centres undefined),2.3
FC(F)(F)c1cc(-c2ccc(Cl)cc2)nc2cc(C3CC3)nn12,-0.53
CC(O)c1nc2ccccc2n1CC(=O)N(c1ccccc1)C(C)C (centres undefined),0.62
O=C(CSc1n[nH]c(=O)n1Cc1ccco1)c1cc(-c2ccccc2)no1,-1.5
N#C/C(=N\Nc1ccc(F)cc1F)C(=O)C1CC1,0.78
COc1ccccc1NC(=O)Nc1sccc1-c1nc2ccccc2s1,7.1
CCn1c[n+](CC(O)COc2ccccc2)c2ccccc21 (centres undefined),-1.8
CCOC(=O)c1cnc(SCC(=O)c2cccc([N+](=O)[O-])c2)nc1N,-0.38
CC(C)c1ccc(C2C(C(=O)c3cccs3)=C(O)C(=O)N2CCCN2CCOCC2)cc1 (centres undefined),1.3
Cc1cn(-c2ccccc2)nc1C(=O)Nc1nn(C)c2ccccc12,1.2
N#Cc1c(N)sc2c1CCc1ccccc1-2,0.19
Cc1ccc(C2C(C#N)=C(SCC(=O)Nc3ccc(Br)cc3)NC3=C2C(=O)CCC3)o1 (centres undefined),-0.81
Cc1ccc(CN2C(=O)C(O)(CC(=O)c3ccc(C)o3)c3cc(Cl)ccc32)cc1 (centres undefined),3.7*
COc1cc2ncnc(NC(C)c3ccccc3)c2cc1OC (centres undefined),-0.52
CCc1ccc(-c2c(C#N)c(N)nc3c2CCCCC3)s1,-4.6
